# Records with an inconclusive call do not appear. Activity calls are given as the source filed them. The call rests on the fitted dose curve; in most records, active means well fitted curve in the direction sought with a large enough effect; inconclusive means small, poorly fitted or top-dose-only effect, or another doubt; inactive means no such curve, though single readings can be large; an effect the other way counts as inactive or inconclusive.
# Legend:
# [1] = biological target: Aldehyde dehydrogenase, mitochondrial (Homo sapiens) (UniProt P05091); assay: qHTS for Inhibitors of the Aldehyde Dehydrogenase Family (ALDH2) Primary screen (AID 2061308); further: nearly all actives have a fitted effect of over 55% in size
# [2] = biological target: Retinaldehyde dehydrogenase 3 (Homo sapiens) (UniProt P47895); assay: qHTS for Inhibitors of the Aldehyde Dehydrogenase Family (ALDH1A3) Primary screen (AID 2061315)
# [3] = BET inhibitor-based combinations targeting novel dependencies in MECOM-rearranged (r) AML: OCI-AML3 cell line (AID 2202232); details: Potency: OCI-AML3 viability; further: potency means the concentration at half of the fitted maximal effect; nearly all actives have a fitted effect of over 35% in size
# Procedure, shortened: (§1)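 Viability of cells (500 per well) is scored by luminescent CellTiter-Glo at 48 hr post-dosing. Eleven-point titrations are normalized to DMSO and empty controls and reduced to AUC values.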
# [4] = BET inhibitor-based combinations targeting novel dependencies in MECOM-rearranged (r) AML: MV-4-11 cell line (AID 2202233); further: potency means the concentration at half of the fitted maximal effect; nearly all actives have a fitted effect of over 45% in size
# Procedure, shortened: (§2)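 Using pin-tool transfer, drugs were added in 11 doses to cells (500/well), incubated 48 hr, and assessed with CellTiter-Glo. Z-AUC is a mean-centring transformation applied separately to each screened line.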
# [5] = BET inhibitor-based combinations targeting novel dependencies in MECOM-rearranged (r) AML: HNT-34 cell line (AID 2202234); further: potency means the concentration at half of the fitted maximal effect; nearly all actives have a fitted effect of over 35% in size
# Procedure, shortened: as §2
# [6] = BET inhibitor-based combinations targeting novel dependencies in MECOM-rearranged (r) AML: AML-194 cell line (AID 2202237; further: potency means the concentration at half of the fitted maximal effect; nearly all actives have a fitted effect of over 40% in size)
# Procedure, shortened: as §1
# [7] = biological target: Retinal dehydrogenase 2 (Homo sapiens) (UniProt O94788); assay: qHTS for Inhibitors of the Aldehyde Dehydrogenase Family (ALDH1A2) Confirmation screens (AID 2061314); further: nearly all actives have a fitted effect of over 65% in size; further: potency means the concentration at half of the fitted maximal effect
# [8] = biological target: Retinaldehyde dehydrogenase 3 (Homo sapiens) (UniProt P47895); assay: qHTS for Inhibitors of the Aldehyde Dehydrogenase Family (ALDH1A3) Confirmatory screens (AID 2061311); further: nearly all actives have a fitted effect of over 60% in size; further: potency means the concentration at half of the fitted maximal effect
compound,measurement,setting,value
Cc1ccc(NC(=O)c2ccc(CN3CC[C@H](N(C)C)C3)c(C(F)(F)F)c2)cc1Nc1nccc(-c2cncnc2)n1,Potency,[1],inactive
same,Potency,[2],inactive
same,Potency,[3],2040 nM (active)
same,Potency,[4],8110 nM (active)
same,Potency,[5],40.7 nM (active)
same,Potency,[6],14400 nM (active)
O=C(O)c1cc(Br)c(O)c2ncccc12,Potency,[7],449 nM (active)
CCC(=O)NC(C)c1cc(Cl)c2ccccc2c1O (configuration not stated),Potency,[8],12700 nM (active)
same,Potency,[7],1010 nM (active)
CC(=O)Nc1sc2c(c1-c1nccs1)CCNC2,Potency,[8],inactive
same,Potency,[7],inactive
same,Potency,[2],inactive
